An excerpt weighted towards active compounds, which were near 21% of everything screened.
Shiga toxin inh: A qHTS for Small Molecule Inhibitors of Shiga Toxin; inhibition, % at 38.7 µM; Vero cells, Shiga toxin protein synthesis inhibition reporter; 290,000 compounds, 9.2% hits; in the data active = inhibition mostly above about 28%, no sharp cut-off; inactive = mostly below about 43%
CHX counter: Cycloheximide Counterscreen for Small Molecule Inhibitors of Shiga Toxin | max response, % | cell reporter, cycloheximide protein synthesis inhibition counterscreen | AID 2314, 2010 | 300,000 compounds, 12% hits; in the data active = max response mostly above about 13%, no sharp cut-off; inactive = mostly below about 14%; also: read at 38.3 µM for the half of the compounds with a filed dose
Pf growth 96h: Primary qHTS for delayed death inhibitors of the malarial parasite plastid, 96 hour incubation; P. falciparum luciferase reporter growth, 96 h; 320,000 compounds, 6.9% hits; Potency, µM (doses to about 28.7 µM), usual class: inhibitors
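Plates of compound plus infected erythrocytes (2% hematocrit, 0.05% parasitemia final) incubate 96 hours, 37 C, 5% CO2. Detection reagent added; reduced luminescence from the parasites' luciferase reporter flags inhibition.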
HCMV antiviral: qHTS Assay for inhibitors of the human cytomegalovirus (HCMV); HFF cells, HCMV-luciferase reporter, 72 h; stronger effect = lower value; activity change, negative = inhibition, % at 57.5 µM; 410,000 compounds, 4.5% hits; AID 1259415, 2018; in the data active = activity change below about -60%; inconclusive = no clear call, values can overlap the other calls; inactive = above about -39%
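Two compound doses tested in HFFs infected with HCMV-luciferase, MOI 1 PFU/cell, 72 h at 37C. Lysate luminescence read with OneGlo; data normalized against buffer-only and 10uM Salinomycin inhibitor controls.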
Pf growth 48h: Primary qHTS for delayed death inhibitors of the malarial parasite plastid, 48 hour incubation; P. falciparum luciferase growth in erythrocytes, 48 h; Potency, µM (top dose mostly 28.7 µM), most hits filed as inhibitors; 310,000 compounds, 5.9% hits; AID 504832, 2011
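First compound was added to culture medium, then infected red cells at 0.1% parasitemia and 2% hematocrit (final). After incubation at 37 C under 5% CO2, luciferase detection reagent was dispensed and light output recorded.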
HCV inh: qHTS Assay for Inhibitors of Hepatitis C Virus (HCV); Huh7.5.1 HCVcc-Cre infection, luciferase reporter, 44 h; Potency, µM (doses to about 41.8 µM), actives largely listed as inhibitors; 340,000 compounds, 3.4% hits; AID 651820, 2012
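A cell-based infection assay in which seeded cells (1,000 per well) receive test compound after 4 h, are inoculated with HCVcc-Cre at approximately 0.5 moi, and are incubated 44 h before luminescence detection.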
Large screens that a line does not name were inactive; ! = a repeat was not active. Unless noted, calls follow the shape of the dose curve; as a rule, active = well fitted inhibition curve with a large enough effect; inconclusive = small, poorly fitted or top-dose-only effect, or another doubt; inactive = no such curve, though single readings can be large or run the other way.

N#CC1=C(N)Oc2cc(O)ccc2C1c1cccs1 (stereo not drawn)	none (no result: Pf growth 96h, Pf growth 48h)
Cc1ccc(C)c(S(=O)(=O)N2CCN(C(=O)CCc3nc4ccccc4c(=O)[nH]3)CC2)c1	Pf growth 96h 10.4µM, Pf growth 48h inconclusive, HCV inh inconclusive (no result: Shiga toxin inh, CHX counter)
COc1ccc(-n2c(=O)c3c(c4cc(OC)ccc4n3C)n(CCC(C)C)c2=O)cc1	none (no result: Shiga toxin inh, CHX counter, Pf growth 96h, Pf growth 48h, HCV inh)
Cc1cc(NC(=O)c2ccc([N+](=O)[O-])cc2Cl)ccc1NC(=O)c1ccco1	Pf growth 96h inconclusive, HCV inh 7.9µM
O=C(NCCOC(=O)c1ccc([N+](=O)[O-])cc1)c1cccnc1	HCMV antiviral inconclusive
CCc1cccc(OCC(=O)Nc2ccc(S(=O)(=O)N3CCCC3)cc2)c1	Pf growth 96h inconclusive, Pf growth 48h inconclusive, HCV inh 11µM
CC(=O)NC(=S)Nc1cccc([N+](=O)[O-])c1	none
Cc1ccc2c(cnn2C(=O)CCC(=O)NCc2cccc(Br)c2)c1	Pf growth 96h 2.6µM
NNC(=S)Nc1ccccc1Cl	Shiga toxin inh 86, CHX counter 43, Pf growth 96h inconclusive
CS(=O)(=O)c1cccc(C(=O)OCCCC(=O)c2ccccc2)c1	none (no result: Shiga toxin inh, CHX counter, Pf growth 96h, Pf growth 48h)
Cc1cc(C(=O)Nc2ccc(N3CCCC3)c(Cl)c2)ccc1[N+](=O)[O-]	Shiga toxin inh 31, CHX counter 47, Pf growth 96h 9.3µM, HCV inh inconclusive
COc1ccc(C(=O)Nc2ccccc2C(=O)Nc2ccc(C(=O)O)cc2)cc1	CHX counter 11
CNc1nc(-c2cccc(C(=O)N(C)C)c2)cn2ccnc12	none (no result: Shiga toxin inh, CHX counter, Pf growth 96h, Pf growth 48h, HCV inh)
Cn1cnc2cc(NC(=O)c3ccc(Cl)cc3)ccc21	Shiga toxin inh 55, CHX counter 27, Pf growth 96h inconclusive
CCC(C)(C)n1nnnc1C(c1cc2cc(C)cc(C)c2[nH]c1=O)N1CCN(C(=O)c2ccco2)CC1 (stereo not drawn)	Pf growth 96h 1.7µM, Pf growth 48h inconclusive
COc1ccc(C(=O)Nc2ccccc2C(N)=O)cc1	Shiga toxin inh 94, CHX counter 27 (no result: Pf growth 96h)
COc1ccccc1OCCNC(=O)CCNS(=O)(=O)c1ccc(C)cc1	none (no result: Shiga toxin inh, CHX counter, Pf growth 96h, Pf growth 48h)
CC[C@H](C)[C@H](NC(=O)c1ccc(Cl)cc1)C(=O)OCC(=O)c1ccc2c(c1)NC(=O)CO2	HCMV antiviral -87, HCV inh inconclusive (no result: Pf growth 48h)
O=C(NCc1ccc2c(c1)CCN2C(=O)c1ccc(F)cc1)c1cc2ccccc2[nH]1	none (no result: Shiga toxin inh, CHX counter, Pf growth 96h, Pf growth 48h, HCV inh)
CSc1n[nH]c(-c2sccc2OCc2ccc(C)cc2)n1	Pf growth 96h 4.1µM, Pf growth 48h inconclusive, HCV inh inconclusive
Cc1nn(-c2ccccc2)c2c1N(CCCC(=O)NC(C)c1ccccc1)C(=O)CS2 (stereo not drawn)	none (no result: Shiga toxin inh, CHX counter, Pf growth 96h, Pf growth 48h, HCV inh)
CN1CCN(S(=O)(=O)c2cccc3nsnc23)CC1	Pf growth 96h inconclusive
Cc1ccc(Nc2nc(C(=O)N3CCC(C(=O)NCc4ccccc4)CC3)cs2)cc1	Shiga toxin inh 35, CHX counter 19, Pf growth 96h inconclusive, Pf growth 48h inconclusive, HCV inh inconclusive
CC(C)[C@H](NC(=O)NCCc1ccccc1)C(=O)O	none
Cc1cccc(Nc2nc(NCc3ccco3)nc(N)c2[N+](=O)[O-])c1	Pf growth 96h inconclusive, Pf growth 48h inconclusive, HCV inh inconclusive
O=C1N(c2ccccc2)CCN1c1ccccc1	CHX counter 38, Pf growth 96h 10µM (no result: Shiga toxin inh)
COc1ccc(NC(=O)c2ccc(NC(=O)COC(=O)c3cnc(C)cn3)cc2)cc1	none (no result: Shiga toxin inh, CHX counter)
Cc1ccc(S(=O)(=O)Cn2nnnc2CN2CCOCC2)cc1	none
NC(=S)N/N=C/c1cn(-c2ccccc2)nc1-c1cccnc1	CHX counter 19, Pf growth 96h inconclusive, Pf growth 48h inconclusive, HCV inh inconclusive
Cc1c(Cl)cccc1NC(=O)COC(=O)c1c2c(nc3ccccc13)CCN(Cc1ccccc1)C2	Pf growth 96h 2.9µM, Pf growth 48h 13µM, HCV inh inconclusive
